In PubChem BioAssay (NCATS) one finds Potency, max response and outcome data, which are given here for eleven molecules.

The structures appear in SMILES notation. Where “and” joins values, the source holds several entries; their conditions need not be identical. Equal entries are not always repeated. Inconclusive results are not listed. The source holds several records for some structures; these can differ, active in one and inactive in another. Calls of active or inactive are those of the source. Calls follow the shape of the dose curve; as a rule, active = well fitted inhibition curve with a large enough effect; inconclusive = small, poorly fitted or top-dose-only effect; inactive = flat fitted curve, though single readings scatter.

Assay [1] deals with PC49. The experiment in a line: qHTS profiling for inhibitors of Plasmodium falciparum proliferation (AID 504749). The settings on record: P. falciparum in erythrocytes, SYBR Green DNA, 72 h; series mostly up to 28.7 µM. An outline of the steps: (§1)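 Quantitative HTS: compounds pinned into medium, infected erythrocytes added (0.3% parasitemia, 2.5% hematocrit), 72 h culture at 37 C under 5% CO2. Saponin/Triton lysis with SYBR Green I, overnight RT, then fluorescence read.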

In assay [2] the test system is SC27B. Described as above. The settings on record: P. falciparum in erythrocytes, SYBR Green DNA, 72 h; series mostly up to 28.7 µM. An outline of the steps: as §1
In assay [3] the test system is TAB109. The assay is described as above. The settings on record: P. falciparum in erythrocytes, SYBR Green DNA, 72 h; series mostly up to 28.7 µM. In outline:
as §1

The subject of assay [4] is TAB113. The description is as above. To be noted: P. falciparum in erythrocytes, SYBR Green DNA, 72 h; series mostly up to 28.7 µM. In outline: as §1
Assay [5] deals with W2. Described as above. The settings on record: P. falciparum in erythrocytes, SYBR Green DNA, 72 h; series mostly up to 28.7 µM. In outline: as §1
For assay [6], the system named is CRL-7250. The experiment in a line: Cytotoxic Profiling of Annotated Libraries Using Quantitative High-Throughput Screening (AID 1296008). As to max response: % is scaled to controls: 0 for no effect and ±100 for the full control effect. To be noted: Five cell lines viability, CellTiter-Glo ATP luminescence, 48-72 h; max response: stronger effect = lower value. An outline of the steps:
(§2)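 Compounds were pin-transferred onto cells and incubated 48 or 72 hr at 37 degree Celsius, 95% humidity. CellTiter-Glo was added, plates sat 10 min at room temperature, then ATP-coupled luminescence was imaged as the viability read-out.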
On the technique in general: Cellular ATP, detected with luciferase, serves as a proxy for viable cell number.

The subject of assay [7] is HEK293. The description is as above. The settings on record: Five cell lines viability, CellTiter-Glo ATP luminescence, 48-72 h; max response: stronger effect = lower value. In outline:
as §2

Assay [8] concerns HaCat. The assay is described as above. The settings on record: Five cell lines viability, CellTiter-Glo ATP luminescence, 48-72 h; max response: stronger effect = lower value. In outline:
as §2

In assay [9] the test system is KB-3-1. The description is as above. The settings on record: Five cell lines viability, CellTiter-Glo ATP luminescence, 48-72 h; max response: stronger effect = lower value. In outline:
as §2

The subject of assay [10] is NIH3T3. The assay is described as above. The settings on record: Five cell lines viability, CellTiter-Glo ATP luminescence, 48-72 h; max response: stronger effect = lower value. An outline of the steps: as §2
Assay [11] deals with HACAT. In words: qHTS assay to identify novel small-molecules to repurpose for Merkel cell carcinoma treatment (AID 1296009). The settings on record: MCC and control cell lines, CellTiter-Glo viability, 72 h; at 44.8 µM (top of the series) unless noted. In outline:
(§3)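 Viability readout: ATP luminescence (CellTiter-Glo) after 72 hr drug exposure at 37 degree celsius. Dose-response format was 8 points for NPC and 11 points for MIPE; data normalized to in-plate controls.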
A general note: Quantitative high-throughput screening tests each substance at several concentrations.

Assay [12] has as its system HEK293T. The assay is described as above. To be noted: MCC and control cell lines, CellTiter-Glo viability, 72 h; at 44.8 µM (top of the series) unless noted. An outline of the steps: as §3
In assay [13] the test system is MCC-13. Described as above. To be noted: MCC and control cell lines, CellTiter-Glo viability, 72 h; series mostly up to 46 µM. In outline: as §3
Assay [14] has as its system MKL-1. Described as above. To be noted: MCC and control cell lines, CellTiter-Glo viability, 72 h; series mostly up to 46 µM. An outline of the steps:
as §3

Assay [15] has as its system MKL-2. The assay is described as above. The settings on record: MCC and control cell lines, CellTiter-Glo viability, 72 h; series mostly up to 46 µM. In outline: as §3
The test system of assay [16] is NIH3T3. The assay is described as above. To be noted: MCC and control cell lines, CellTiter-Glo viability, 72 h; at 44.8 µM (top of the series) unless noted. In outline:
as §3

Assay [17] has as its system UISO. The assay is described as above. To be noted: MCC and control cell lines, CellTiter-Glo viability, 72 h; series mostly up to 46 µM. In outline: as §3
The subject of assay [18] is WaGa. The description is as above. To be noted: MCC and control cell lines, CellTiter-Glo viability, 72 h; series mostly up to 46 µM. In outline:
as §3

Assay [19] deals with TAB165. The experiment in a line: qHTS profiling for inhibitors of Plasmodium falciparum proliferation (AID 504749). The settings on record: P. falciparum in erythrocytes, SYBR Green DNA, 72 h; series mostly up to 28.7 µM. An outline of the steps:
as §1

The subject of assay [20] is MCC-26. The experiment in a line: qHTS assay to identify novel small-molecules to repurpose for Merkel cell carcinoma treatment (AID 1296009). The settings on record: MCC and control cell lines, CellTiter-Glo viability, 72 h; series mostly up to 46 µM. An outline of the steps: as §3
Also: nearly all actives have a fitted effect of over 60% in size.
Potency is read from the fitted curve at half-maximal effect.

As for `O=C(O)c1cn(C2CC2)c2cc(N3CCNCC3)c(F)cc2c1=O`, the Potency result in assay [1], in assay [2], in [4], in assay [13], in assay [14] and in assay [15] was “inactive” throughout. Further, the Potency entry in assay [17] and in assay [18] was “inactive” each time. Besides, the Potency was 2.24 µM (active) in assay [3] and 4.55 µM (active) in assay [5]. In addition, the max response is -2.76% (inactive) and -7.47% (inactive) in assay [6]; -1.15% (inactive) in assay [9]. The result in [7], in assay [8], in [9], in assay [10], in assay [11] and in [12] was inactive. In assay [16], the molecule was called inactive.
Regarding `O=C(NCC1CN(c2ccc(N3CCOCC3=O)cc2)C(=O)O1)c1ccc(Cl)s1` (centres undefined), the molecule was classed as inactive in assay [6], in assay [8], in assay [10], in [11] and in assay [16]. Besides, the max response was -28.8% (inactive) in assay [7], -19.6% (inactive) in [9] and 3.35% (inactive) in assay [10]. In addition, the Potency entry in [13], in assay [14], in assay [15], in assay [17] and in assay [18] was “inactive” throughout.
On to `COc1nc(N)nc2c1ncn2[C@@H]1O[C@H](CO)[C@@H](O)[C@@H]1O`, for which the Potency result in assay [1], in [2], in assay [3], in assay [4], in [19] and in [5] was “inactive” throughout. The Potency entry in assay [13], in assay [20], in [14], in assay [15] and in [17] was “inactive” each time. Besides, the max response in [6] is -2.22% (inactive) and 4.78% (inactive); in [10], -9.88% (inactive) and 4.97% (inactive). Also, the molecule was classed as inactive in assay [8], in assay [9], in [11] and in assay [12]. For the same molecule, the Potency entry in [18] was “inactive and 18.7 µM (active)”.
With `NC(=O)c1ccc2[nH]ccc2c1`, the max response in [6] is -5.07% (inactive); in assay [7] it was -1.44% (inactive); in [8], 0.172% (inactive); in assay [9], 5.8% (inactive); in assay [10], -9.23% (inactive). The Potency entry in assay [13], in [20], in [14], in assay [15], in assay [17] and in [18] was “inactive” in each case.
As for `NCCCC(O)(P(=O)(O)O)P(=O)(O)O`, the Potency result in [1], in [2], in assay [3], in assay [4], in assay [19] and in assay [5] was “inactive” each time. Moreover, the Potency result in assay [13], in assay [20], in [14], in [15], in assay [17] and in [18] was “inactive” each time. For the same molecule, the molecule was classed as inactive in assay [6], in assay [10] and in [16]. Moreover, the max response is -6.79% (inactive) in assay [8]; 17.7% (inactive) and -6.17% (inactive) in assay [9]; 0.802% (inactive) in assay [10].
As for `CN(CCOc1ccc(CC2SC(=O)NC2=O)cc1)c1ccccn1` (centres undefined), the Potency entry in assay [1], in [2], in assay [3], in assay [4], in [19] and in assay [5] was “inactive” throughout. The Potency entry in [13], in assay [20], in [14], in assay [15], in assay [17] and in [18] was “inactive” each time. Besides, the max response was 0.739% (inactive) in assay [6]; -1.01% (inactive) and -2.41% (inactive) in [9]; 0.939% (inactive) in [10]. Further, the outcome in [8], in assay [11] and in assay [12] was inactive.
For `C#CCN[C@@H]1CCc2ccccc21`, the Potency entry in [1], in assay [2], in [3], in [4], in [19] and in assay [5] was “inactive” in each case. For the same molecule, the Potency entry in assay [13], in [14], in [15], in assay [17] and in assay [18] was “inactive” throughout. Also, the max response was -10.3% (inactive) and 4.11% (inactive) in [6]; 0.653% (inactive) in [8]; -4.71% (inactive) in [9]; 1.77% (inactive) in assay [10]. The molecule was classed as inactive in assay [10], in assay [12] and in assay [16].
`CC[C@H](C)C(=O)O[C@H]1C[C@@H](C)C=C2C=C[C@H](C)[C@H](CC[C@@H]3C[C@@H](O)CC(=O)O3)[C@H]21`: the Potency entry in assay [1], in assay [2], in assay [3], in assay [4], in assay [19] and in [20] was “inactive” each time. Besides, the Potency result in assay [18] was “inactive”. The Potency was 2.66 µM (active) and 13.2 µM (active) and 3.17 µM (active) in assay [6]; 11.8 µM (active) in assay [8]; 21.1 µM (active) in assay [13]; 23.7 µM (active) and inactive in [14]; 9.44 µM (active) and 20.9 µM (active) in assay [17]. Also, the max response in assay [7] was -37.5% (inactive); in [10] it was -16.3% (inactive).
As for `Nc1nc(=S)c2[nH]cnc2[nH]1`, the Potency is 18.8 µM (active) in assay [6]; 3.76 µM (active) and 9.35 µM (active) in assay [7]; 1.5 µM (active) and 4.69 µM (active) in [8]; 5.17 µM (active) and 3.66 µM (active) and 1.32 µM (active) in assay [9]; 841 nM (active) and 3.32 µM (active) in assay [10]; 4.22 µM (active) in assay [13]. The Potency in assay [20] is 20.9 µM (active); in assay [14] it was 2.37 µM (active) and 23.5 µM (active); in assay [15], 7.5 µM (active); in assay [17], 1.33 µM (active); in [18], 3.35 µM (active) and 10.5 µM (active).
Regarding `CC(C)C[C@H](NC(=O)[C@H](CCc1ccccc1)NC(=O)CN1CCOCC1)C(=O)N[C@@H](Cc1ccccc1)C(=O)N[C@@H](CC(C)C)C(=O)[C@@]1(C)CO1`, the Potency in [6] is 211 nM (active) and 209 nM (active); in assay [7] it was 37.6 nM (active) and 23.5 nM (active); in assay [8], 0.332 µM (active); in assay [9] it was 1.84 µM (active) and 132 nM (active); in [10] it was 299 nM (active) and 235 nM (active); in [13] it was 84.1 nM (active) and 418 nM (active). Moreover, the Potency in assay [20] was 0.105 µM (active); in assay [14] it was 5.3 nM (active) and 37.2 nM (active); in assay [15] it was 1.1 nM (active) and 14.8 nM (active); in [17], 18.8 nM (active) and 59 nM (active); in assay [18], 4.7 nM (active) and 29.6 nM (active).
In the case of `CNC1CCCN(c2c(F)cc3c(=O)c(C(=O)O)cn(C4CC4)c3c2OC)C1` (centres undefined), the Potency entry in [1], in assay [2], in assay [3], in assay [4], in assay [19] and in [13] was “inactive” throughout. In addition, the Potency entry in [20], in [14], in [15], in assay [17] and in assay [18] was “inactive” each time. The max response in assay [6] was -2.7% (inactive); in assay [7] it was -0.681% (inactive) and -8.47% (inactive); in [8], 0.986% (inactive) and -11% (inactive); in assay [10] it was -6.02% (inactive). In addition, the molecule was classed as inactive in assay [9], in assay [10] and in assay [16].
